From the supplement of paper PMC12350171
Structures can show the parent of a compound that is named as a salt. A number with no mark means an inactive call.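 Rule for the calls: active = AUC significantly below DMSO controls by Student t-fit with adjusted P under 0.01; inactive = not significantly reduced.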

Each molecule was assayed on Haemophilus parainfluenzae (assay: growth AUC normalised to DMSO control (fraction of control); higher = less growth inhibition, active = hit call of the paper). Conditions: 20 µM.
Procedure, shortened: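 Three biological replicates were carried out, with OD578 read hourly for 24 h. Before inoculation at a starting OD578 of 0.01, pathogens were passaged anaerobically twice; plates were pre-reduced mGAM containing 20 μM compound and 1% DMSO, sealed with breathable membranes, and the Haemophilus parainfluenzae medium carried added hemin and NAD. Area under each growth curve was calculated by the trapezoidal rule up to the exponential-to-stationary transition and normalised to DMSO controls on the same plate.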
In the case of `CCN(CC)CCc1nc(-c2ccccc2)no1` [Oxolamine citrate salt], the “growth AUC normalised to DMSO control” value is reported as 1.05. For `CCC1=C(C)CN(C(=O)NCCc2ccc(S(=O)(=O)NC(=O)N[C@H]3CC[C@H](C)CC3)cc2)C1=O` [Glimepiride], the “growth AUC normalised to DMSO control” value was 1.02. In the case of `Fc1ccc([C@@H]2CCNC[C@H]2COc2ccc3c(c2)OCO3)cc1` [Paroxetine hydrochloride], the “growth AUC normalised to DMSO control” value is reported as 0.998. For `Nc1ccc(O)c(C(=O)O)c1` [Mesalamine], the “growth AUC normalised to DMSO control” value was 1.05. With `CC[C@H]1OC(=O)[C@H](C)[C@@H](O[C@H]2C[C@@](C)(OC)[C@@H](O)[C@H](C)O2)[C@H](C)[C@@H](O[C@@H]2O[C@H](C)C[C@H](N(C)C)[C@H]2O)[C@](C)(O)C[C@@H](C)/C(=N\OCOCCOC)[C@H](C)[C@@H](O)[C@]1(C)O` [Roxithromycin] the “growth AUC normalised to DMSO control” value was 0.1 (active). With `O=C(N/N=C/c1ccc([N+](=O)[O-])o1)c1ccc(O)cc1` [Nifuroxazide] the “growth AUC normalised to DMSO control” value was 0.532 (active). `C#C[C@]1(O)CC[C@H]2[C@@H]3CCC4=CCCC[C@@H]4[C@H]3CC[C@@]21C` [Lynestrenol] was tested, and the “growth AUC normalised to DMSO control” value was 0.931. With `CCCC(=O)Nc1ncnc2c1ncn2[C@@H]1O[C@@H]2COP(=O)(O)O[C@H]2[C@H]1OC(=O)CCC` [Bucladesine sodium salt] the “growth AUC normalised to DMSO control” value was 1. In the case of `CN(Cc1cnc2nc(N)nc(N)c2n1)c1ccc(C(=O)N[C@@H](CCC(=O)O)C(=O)O)cc1` [Amethopterin], the “growth AUC normalised to DMSO control” value is reported as 0.0201 (active). `CN1CCOC(c2ccccc2)c2ccccc2C1` (centres undefined) [Nefopam hydrochloride] was tested, and the “growth AUC normalised to DMSO control” value was 1. In the case of `CC1Cc2ccccc2N1NC(=O)c1ccc(Cl)c(S(N)(=O)=O)c1` (centres undefined) [Indapamide], the “growth AUC normalised to DMSO control” value is reported as 1.03. With `O=C(CCNNC(=O)c1ccncc1)NCc1ccccc1` [Nialamide] the “growth AUC normalised to DMSO control” value was 1.01. For `COc1ccc([C@@H]2Sc3ccccc3N(CCN(C)C)C(=O)[C@@H]2OC(C)=O)cc1` [Diltiazem hydrochloride], the “growth AUC normalised to DMSO control” value was 0.988. With `CN(C)CCC(c1ccc(Cl)cc1)c1ccccn1` (centres undefined) [Chlorpheniramine maleate] the “growth AUC normalised to DMSO control” value was 0.995. For `CO/N=C(\C(=O)N[C@@H]1C(=O)N2C(C(=O)O)=C(COC(N)=O)CS[C@H]12)c1ccco1` [Cefuroxime sodium salt], the “growth AUC normalised to DMSO control” value was 0.0255 (active). With `COc1ccc2c(c1)C(=O)N(CCc1ccc(S(=O)(=O)NC(=O)NC3CCCCC3)cc1)C(=O)C2(C)C` [Gliquidone] the “growth AUC normalised to DMSO control” value was 0.998. In the case of `Cc1cccc(N(C)C(=S)Oc2ccc3ccccc3c2)c1` [Tolnaftate], the “growth AUC normalised to DMSO control” value is reported as 1. With `CCOC(=O)NNc1nncc2ccccc12` [Todralazine hydrochloride] the “growth AUC normalised to DMSO control” value was 1.01. With `O=C(c1ccccc1)c1ccc2n1CCC2C(=O)O` (centres undefined) [Ketorolac tromethamine] the “growth AUC normalised to DMSO control” value was 0.972. For `Cc1nnc(NS(=O)(=O)c2ccc(N)cc2)s1` [Sulfamethizole], the “growth AUC normalised to DMSO control” value was 0.903. For `CCCCC1C(=O)N(c2ccccc2)N(c2ccc(O)cc2)C1=O` (centres undefined) [Oxyphenbutazone], the “growth AUC normalised to DMSO control” value was 1.08. For `C=CC[N@@+]12CC[C@@]34c5ccccc5N5/C=C6/[C@H]7C[C@H]8[C@@]9(CC[N@@+]8(CC=C)C/C7=C/CO)c7ccccc7N(/C=C(/[C@@H](C[C@@H]31)/C(=C\CO)C2)[C@H]54)[C@@H]69` [Alcuronium chloride], the “growth AUC normalised to DMSO control” value was 1. In the case of `O=C(OCC(O)CO)c1ccccc1Nc1ccnc2cc(Cl)ccc12` (centres undefined) [Glafenine hydrochloride], the “growth AUC normalised to DMSO control” value is reported as 0.978. In the case of `Cc1ccnc(NS(=O)(=O)c2ccc(N)cc2)n1` [Sulfamerazine], the “growth AUC normalised to DMSO control” value is reported as 0.994. With `Clc1ccccc1CN1CCc2sccc2C1` [Ticlopidine hydrochloride] the “growth AUC normalised to DMSO control” value was 0.972. `C[C@]12C=CC(=O)C=C1CC[C@@H]1[C@@H]2[C@@H](O)C[C@@]2(C)[C@H]1CC[C@]2(O)C(=O)CO` [Prednisolone] was tested, and the “growth AUC normalised to DMSO control” value was 0.935. `NNCCc1ccccc1` [Phenelzine sulfate] was tested, and the “growth AUC normalised to DMSO control” value was 1.02. For `CC(=O)O[C@H]1C[C@@]2(C)[C@@H](C[C@@H](O)[C@H]3[C@@]4(C)CC[C@@H](O)[C@@H](C)[C@@H]4CC[C@@]32C)/C1=C(\CCC=C(C)C)C(=O)O` [Fusidic acid sodium salt], the “growth AUC normalised to DMSO control” value was 0.345 (active). `CCN(CC)CCCC(C)Nc1c2ccc(Cl)cc2nc2ccc(OC)cc12` (centres undefined) [Quinacrine dihydrochloride hydrate] was tested, and the “growth AUC normalised to DMSO control” value was 0.879. In the case of `CN(C)[C@@H]1C(=O)C(C(=O)NCNCCCC[C@H](N)C(=O)O)=C(O)[C@@]2(O)C(=O)C3=C(O)c4c(O)cccc4[C@@](C)(O)[C@H]3C[C@@H]12` [Lymecycline], the “growth AUC normalised to DMSO control” value is reported as 0.935. In the case of `CCc1cc(Cl)c(OC)c(C(=O)NC[C@@H]2CCCN2CC)c1O` [(S,-) Eticlopride hydrochloride], the “growth AUC normalised to DMSO control” value is reported as 0.958. `CCCNCC(O)COc1ccccc1C(=O)CCc1ccccc1` (centres undefined) [Propafenone hydrochloride] was tested, and the “growth AUC normalised to DMSO control” value was 1.01. With `CO[C@@]1(NC(=O)Cc2cccs2)C(=O)N2C(C(=O)O)=C(COC(N)=O)CS[C@@H]21` [Cefoxitin sodium salt] the “growth AUC normalised to DMSO control” value was 0.0362 (active). With `CN(C)CCCC1(c2ccc(F)cc2)OCc2cc(C#N)ccc21` (centres undefined) [Citalopram hydrobromide] the “growth AUC normalised to DMSO control” value was 1.01. With `N=C(N)NCCN1CCCCCCC1` [Guanethidine sulfate] the “growth AUC normalised to DMSO control” value was 1.03. `CN(C)CCN1C(=O)c2ccccc2N(C)c2ccccc21` [Dibenzepine hydrochloride] was tested, and the “growth AUC normalised to DMSO control” value was 0.97. In the case of `CCn1nc(C(=O)O)c(=O)c2cc3c(cc21)OCO3` [Cinoxacin], the “growth AUC normalised to DMSO control” value is reported as 0.294 (active). `CO[C@H]1/C=C/O[C@@]2(C)Oc3c(C)c(O)c4c(O)c(c(/C=N/N5CCN(C)CC5)c(O)c4c3C2=O)NC(=O)/C(C)=C\C=C\[C@H](C)[C@H](O)[C@@H](C)[C@@H](O)[C@@H](C)[C@H](OC(C)=O)[C@@H]1C` [Rifampicin] was tested, and the “growth AUC normalised to DMSO control” value was 0.0335 (active). For `C=CC1=C(C(=O)O)N2C(=O)[C@@H](NC(=O)/C(=N\O)c3csc(N)n3)[C@H]2SC1` [Cefdinir], the “growth AUC normalised to DMSO control” value was 0.176 (active).
